We go through 57 compounds from PubChem BioAssay AID488899 (Broad Institute, 2010).

Structures are written as SMILES. Out of some 330,000 compounds screened, about 2,800 (0.85%) were called active.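 How the source made its calls: active means mean inhibition across replicates of 60% or more, whatever share of single replicates reaches that level; inconclusive means some that reach 60%, reason not given; inactive means mean inhibition across replicates below 60%.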 For the sample, actives were picked, then their nearest neighbours and some compounds at random.

What is called inhibition is the relative decrease from the control value, in per cent.

The experiment is described as follows: MITF transcriptional activity suppression – cell-based, SK-MEL-5, single point, luciferase, primary screen (AID 488899). The following applies: SK-MEL-5 TRPM1 promoter luciferase, 24 h; at 12.5 µM; stronger effect = higher value.
For the compound `CC(C)[C@@H](NC(=O)OC(C)(C)C)C(=O)NCC1CCC(C(=O)N[C@@H](Cc2ccccc2)C(=O)O)CC1` (some centres not stated), the inhibition is -3.13% (inactive).
The same measure for `CCCOc1ccc(/C=N/NC(=O)C2CC2)c(OCCC)c1`: -7.21% (inactive); for `COc1cc(OC)cc(C(=O)N[C@H](C(=O)NNC(=O)c2ccc(Br)cc2)C(C)C)c1`: 13.3% (inactive).
The same measure for `COc1cc(C#Cc2ccc3cc(CCCO)oc(=O)c3c2)cc(OC)c1`: -11.2% (inactive); for `CC1CC(C)CN(CC(=O)N2c3ccccc3CCc3ccccc32)C1` (configuration not stated): -0.982% (inactive); for `CCC1CCCCN1C(=S)Nc1ccc(SC(F)F)cc1` (configuration not stated): -3.13% (inactive).
The result for `O=C(Nc1ccccc1Cl)/C(Cl)=C(\Cl)S(=O)c1ccccc1` (configuration not stated) reads 97% (active); that for `Cc1cc(NC(=O)CN2CCCC(C)C2)n(-c2nc3ccccc3s2)n1` (configuration not stated), 1.1% (inactive); that for `COc1ccc2sc(-c3ccc(N(C)C)cc3)c(C#CCO)c2c1`, -46.5% (inactive).
For `CN(C(=O)CSc1nncc2ccccc12)C1CCCCC1`, the inhibition was -4.81% (inactive).
The same measure for `CCOc1cc(/C=C(/C#N)c2ccc(Cl)cc2)cc(Cl)c1OCC(=O)O`: 98.2% (active); for `O=c1ccn([C@@H]2O[C@H](CNS(=O)(=O)c3cc4ccccc4s3)[C@@H](O)[C@H]2O)c(=O)[nH]1`: -0.592% (inactive).
The same measure for `CCN1C(=O)N[C@@H](c2ccccc2)C(C(=O)OC)=C1C`: -9.9% (inactive); for `CC(C)(C)NC(=O)COc1ccc(CNc2ccc3[nH]c(=O)[nH]c3c2)cc1`: 0.891% (inactive).
As for `Cc1ccc(OCC(=O)Nc2ccc(NC(=O)c3cccs3)cc2)c(C)c1`, the inhibition was 27.8% (inactive).
Regarding `O=C(/C=C/c1ccc([N+](=O)[O-])o1)NNC(=O)c1ccc(F)cc1`, the inhibition is 80.8% (active).
The result for `O=C1NCC(c2ccccc2)(c2ccccc2)C(=O)N1` reads -7.87% (inactive); that for `CCCC/C(C)=N/NC(=O)NC1CCCCC1`, 4.57% (inactive); that for `COc1ccc2sc(-c3ccc(N(C)C)cc3)c(-c3ccc4cc[nH]c4c3)c2c1`, -103% (inactive).
On to `CCN1CCC(O)(/C=C/c2ccc(C)cc2)C(C(=O)/C=C/c2ccc(C)cc2)C1` (configuration not stated), for which the inhibition is 77.1% (active).
Regarding `NC(=O)NC(CC(=O)NNC(=O)c1ccccn1)c1ccc(Cl)cc1` (configuration not stated), the inhibition was -12.2% (inactive).
Consider `O=C(Cn1cnc2ccccc2c1=O)NCC1COc2ccccc2O1` (configuration not stated), for which the inhibition was -4.59% (inactive).
For the compound `COc1ccc(CCNC(=O)c2cnc(Cl)c(Cl)c2)cc1`, the inhibition is 1.33% (inactive).
The same measure for `O=C(CCNC(=O)c1ccc([N+](=O)[O-])cc1)NC1CCCCC1`: 8.98% (inactive); for `CCn1c(/C=C/c2ccc([N+](=O)[O-])o2)nc2ccccc2c1=O`: 75.9% (active).
For the compound `COC(=O)C(C)Oc1ccc2c(c1)O/C(=C\c1cccc(Br)c1)C2=O` (configuration not stated), the inhibition was -3.21% (inactive).
The same measure for `COc1ccc(NC(=O)C(=O)NCC(=O)Nc2cccc(C(F)(F)F)c2)cc1`: 3.29% (inactive); for `CC(C)(C)c1ccc(OC2=CS(=O)(=O)c3ccccc32)cc1`: -25.6% (inactive).
Consider `NC(=O)C1CCN(C(=O)c2cc(S(=O)(=O)N3CCN(c4ccccc4)CC3)ccc2Cl)CC1`, for which the inhibition was 4.66% (inactive).
The same measure for `CN(C)CCCN(C(=O)c1ccc(S(=O)(=O)N2CCCc3ccccc32)cc1)c1nc2ccc(F)cc2s1`: 70.8% (active); for `N=C1C(c2nc3ccccc3s2)=C(O)CN1NC(=O)c1ccc([N+](=O)[O-])cc1`: 14.1% (inactive); for `S=C(NCc1cccnc1)Nc1ccc(Cl)cc1Cl`: -6.79% (inactive).
The result for `O=C(CC1Sc2ccccc2NC1=O)NNc1ccc(Cl)c(Cl)c1` (configuration not stated) reads -0.562% (inactive); that for `O=C(Nc1cc2c3c(c1)C1CCCC1CN3CC1CCCC21)c1ccc([N+](=O)[O-])cc1` (configuration not stated), 1.02% (inactive).
The result for `COC(=O)C1CCN(CC(N)=O)CC1` reads -7.19% (inactive); that for `O=C(OC12CC3CC(CC(C3)C1)C2)c1ccc(NCc2cc(O)ccc2O)cc1`, 66.6% (active); that for `Oc1ccccc1CN1CCN(C(c2ccccc2)c2ccccc2)CC1`, 5.95% (inactive).
With `O=C(CN1CCOc2ccccc21)N1CCC(Cc2ccccc2)CC1`, the inhibition is 5.49% (inactive).
The result for `Cc1cc(C)cc(OCC(=O)NNC(=O)c2cc3ccccc3oc2=O)c1` reads -14.8% (inactive).
The result for `CCOc1ccc(N/C=C/C(=O)c2cc(OC)c(OC)c(OC)c2)cc1` reads 4.18% (inactive); that for `Cc1nnc(N/N=C/c2ccccn2)[nH]c1=O`, 79.6% (active).
`CCOC(=O)c1c(S(=O)(=O)NCC(=O)Nc2ccc(C)cc2)c(C)n(C)c1C`: the inhibition was 7.89% (inactive).
The same measure for `CC1CCCN(C(=O)CN2C(=O)c3ccccc3S2(=O)=O)C1` (configuration not stated): 11.4% (inactive).
The result for `COc1cc2c(cc1OC)C(C)N(S(=O)(=O)c1cnc(Cl)c(Cl)c1)CC2` (configuration not stated) reads 76% (active).
The same measure for `Nc1c(Cl)cc(S(N)(=O)=O)cc1S(N)(=O)=O`: -2.87% (inactive); for `CCOC(=O)CCCNC(=O)CN1C(=O)NC(CCc2ccccc2)C1=O` (configuration not stated): 4.69% (inactive).
Regarding `Cc1ccc(N2C(=O)CC(Nc3cccc4ccccc34)C2=O)cc1` (configuration not stated), the inhibition is 8.42% (inactive).
Take `N#CC1(Nc2ccc(-c3ccc(Cl)cc3)cc2)CCCC1`: the inhibition is -58.9% (inactive).
Consider `Cc1cc(=O)oc2cc(OCC(=O)N3CCN(c4ccc(F)cc4)CC3)c(Cl)cc12`, for which the inhibition was -0.292% (inactive).
`Cc1cc(F)ccc1NC(=S)NCCc1ccccc1`: the inhibition is 7.66% (inactive).
The same measure for `CCCCOc1ccc(C(=O)N/C(=C/C=C/c2ccccc2)C(=O)N2CCOCC2)cc1`: 0.224% (inactive); for `CC1CN(C(=O)CCC(=O)NCCCN2CCC(Cc3ccccc3)CC2)c2cc(Cl)ccc2O1` (configuration not stated): 81.8% (active); for `O=C(CSc1n[nH]c(-c2cccs2)n1)N1CCCCC1`: -12.1% (inactive).
For `C#CCOCCOCCOCCNc1nc(N2CCN(C(=O)CCCCCCCCCCNC(=O)[C@H]([C@@H](C)CC)n3cc(CCCCN=C(N)N)nn3)CC2)nc(N2CCN(C(=O)CCCCCCCCCCNC(=O)[C@H](CO)n3cc(CCCSC)nn3)CC2)n1`, the inhibition was 72.9% (active).
The same measure for `Cc1ccc(NC(=O)CN2CCCCC2)c2c1CC(C)(C)O2`: -7.61% (inactive); for `CN(/N=C/c1ccccc1)C(=S)c1ccccc1`: 1.77% (inactive).
The same measure for `COc1cc2c(cc1OC)CN(CC(=O)Nc1ccc(F)cc1)CC2`: 4.57% (inactive).
